PrPC surface inh: reduces human prion protein on the cell surface; inhibition, % at 13.8 µM; cell surface PrPC, TR-FRET read-out; 0.43% of 370,000 active; P04156; in the data active means inhibition above about 24%; further: 0% = median of the test wells and 100% = reference compound wells
MazEF act: increases E. coli MazEF RNase cleavage of RNA. activation, % at 20 µM. AID 504720. P0AE70. FAM/BHQ RNA-DNA oligo cleavage fluorescence, 5 h. 0.32% of 350,000 active; in the data active means activation above about 50%
Target sequence (P0AE70 whole entry, looked up): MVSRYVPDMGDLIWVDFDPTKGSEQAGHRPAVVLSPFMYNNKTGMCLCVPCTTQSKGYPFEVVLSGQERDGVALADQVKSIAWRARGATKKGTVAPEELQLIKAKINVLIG
DUSP3 inh: DUSP3 (human) phosphatase inhibition. P51452. recombinant VHR phosphatase, pNPP absorbance. inhibition, % at 13.3 µM. 0.52% of 290,000 active. AID 1654; in the data active means inhibition above about 50%
Target sequence (P51452 whole entry, looked up): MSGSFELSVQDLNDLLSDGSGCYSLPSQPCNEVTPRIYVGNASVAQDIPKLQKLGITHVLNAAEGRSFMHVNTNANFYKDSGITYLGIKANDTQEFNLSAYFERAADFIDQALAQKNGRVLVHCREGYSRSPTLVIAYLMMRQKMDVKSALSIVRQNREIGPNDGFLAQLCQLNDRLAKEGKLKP
Vc quorum ag: inducers of Vibrio cholerae quorum light production without autoinducers | AID 588436 | 0.16% of 350,000 active | activation, % at 18.7 µM | V. cholerae BH1578 lux reporter, luminescence, 6 h; in the data active means activation mostly above about 9.7%, no sharp cut-off
CCHF vOTU inh-1: CCHFV vOTU protease inhibition; 0.55% of 370,000 active; inhibition, % at 11.5 µM; Pep-AMC fluorescence; AID 651958; further: 0% = vehicle wells with enzyme and 100% = no enzyme wells
Y pestis TopoI: Y. pestis Topo-I inhibition via cleavage products. Y. pestis Topo-I cleavage product accumulation, plate reader. activity, % at 10 µM. 0.064% of 360,000 active. AID 504884; in the data active means activity above about 50%, passing the limit was not always enough
CCHF vOTU inh-2: CCHFV vOTU protease inhibition, confirmation; shares compounds with CCHF vOTU inh-1; Recombinant CCHFV vOTU, Pep-AMC fluorescence; inhibition, % at 11.5 µM; 17% of 1,900 active
Active calls of the source: *; i = inactive; x = not tested or not shown. This is a sample that favours compounds with a hit; in the whole collection about 1.8% have one here. Unless noted, no stated cut-off is given here; in the data, active means inhibition above about 30%; inactive means the rest.

SMILES | PrPC surface inh | MazEF act | DUSP3 inh | Vc quorum ag | CCHF vOTU inh-1 | Y pestis TopoI | CCHF vOTU inh-2
CCCn1c(SCC(=O)NC(=O)NC(C)(C)C)n[nH]c1=O | 9 | -13 | -4 | 0 | 4 | -3 | x
COC(=O)c1c(C)oc2c1cc(NS(=O)(=O)c1ccc(C(=O)O)cc1)c1ccccc12 | -9 | 6 | 17 | 0 | 38* | -4 | -8
CC1=C(C(=O)N(C)C)CC(CC(=O)NC(c2ccccc2)c2ccccc2)C(=O)N1Cc1ccc(F)cc1 (centres undefined) | -4 | -1 | x | 0 | 34* | 16 | -15
COCCCN1C(=O)c2[nH]nc(-c3cc(C)cc(C)c3O)c2C1c1ccc(O)c(OC)c1 (centres undefined) | 0 | 7 | 4 | 0 | -4 | 6 | x
Cc1cccc2c(=O)c(-c3ccc(Cl)cc3)c(NC(=O)c3ccco3)oc12 | -5 | 8 | 6 | -1 | 30* | 5 | -6
CCN(CC)C(=O)c1cccc(-c2csc(C(O)c3ccc(F)c(F)c3)n2)c1 (centres undefined) | 20 | x | x | i | 30* | 27 | 8
CN(C)c1cccc2c(S(=O)(=O)Nc3ccccn3)cccc12 | -9 | -2 | -12 | 0 | 38* | 2 | -5
CC(C)C[C@H](NC(=O)c1[nH]cnc1C(=O)N[C@@H](Cc1ccccc1)C(=O)OCc1ccccc1)C(=O)OC(C)(C)C | 7 | 1 | 24 | 1 | 30* | -4 | 18
CC1=C(C(=O)Nc2ccc([N+](=O)[O-])cc2)C(c2cccc(C(F)(F)F)c2)NC(=S)N1c1ccccc1 (centres undefined) | -1 | 18 | 23 | 1 | 31* | -10 | -16
CCOc1ccc(NS(=O)(=O)c2ccc(-c3cnc(C4CC4)o3)cc2)cc1 | 4 | 6 | 27 | -2 | 30* | 24 | -16
CS(=O)(=O)N1CCc2ccc(NC(=O)C3CCCO3)cc2C1 (centres undefined) | -6 | 6 | -12 | i | 5 | 4 | x
CCCC(=Nc1ccc(N)cc1)C1=C(O)C(C(=O)OC)C(C)(C)CC1=O (centres undefined) | -12 | -9 | 15 | -2 | 103* | 4 | 3
C=CCN1C=CC(=C/C=C(/C#N)C(=O)OCC)C=C1 | -54 | -148 | -1 | 1 | 38* | -4 | 30*
CC(NC(=O)CN1CCN(CC(=O)Nc2ccccc2Cl)CC1)c1ccc(Br)cc1 (centres undefined) | -11 | 8 | x | -1 | 3 | 17 | x
COC(=O)c1ccc(N2C(c3cccc(OC)c3)=Cc3ccc(F)cc3C2c2c(C)[nH]c3ccccc23)cc1 (centres undefined) | 8 | x | x | x | 3 | x | x
COc1ccc(CN2C=C3C(=O)C(C)(OC(=O)C4CCCC4)C(=O)C=C3C=C2c2ccsc2)cc1 (centres undefined) | -14 | 4 | 15 | i | 9 | 21 | x
O=c1[nH]c(Nc2ccccc2)cc2cc(Br)ccc12 | 0 | 17 | x | i | 101* | 7 | 98*
CC(NS(=O)(=O)/C=C/c1ccccc1)C(=O)O (centres undefined) | 6 | -1 | 6 | i | 32* | -5 | -15
c1ccc(-c2ccc3c(n2)CCCN3Cc2ccccn2)cc1 | 1 | x | x | x | -35 | x | x
CCCC(=O)NC(c1ccc(C(C)C)cc1)c1ccc2cccnc2c1O (centres undefined) | 19 | 0 | 6 | 1 | -2 | 38 | x
Nc1ccc(S(=O)(=O)NNC(=O)C(=O)NNc2ccccc2)cc1 | 20 | -10 | -4 | 3 | 7 | 7 | x
CC1CN(c2ncnc3c2oc2ccccc23)CC(C)O1 (centres undefined) | 0 | 3 | -8 | -3 | 2 | -3 | x
COc1ccc(OCCN2CCC(C(=O)NC(c3ccc(F)cc3)c3ccc4ccccc4n3)CC2)cc1 (centres undefined) | -11 | x | x | 0 | -4 | 24 | x
O=C(NCc1ccc2c(c1)OCO2)C(=O)NCC1CCCO1 (centres undefined) | 4 | 0 | 8 | i | 23 | 0 | x
Cc1ccc([N+](=O)[O-])cc1CN1CCN(c2ncc(Cc3ccccc3)cn2)CC1 | -13 | x | x | x | 17 | x | x
CC1(Cc2ccc(F)cc2)C(=O)Nc2ccc(S(=O)(=O)NC3CCCCC3)cc21 (centres undefined) | 22 | x | x | -1 | 44* | 8 | -6
COC(=O)c1ccc(-c2csc(NC(=O)C3=COCCO3)n2)cc1 | -2 | -10 | 5 | 0 | 17 | -9 | x
